# Laboratory results as given in PubChem BioAssay (NCATS).
# Results with a measured potency or affinity are listed apart. A number with no mark means an inactive call. Calls of active or inactive are those of the source. No rule for the calls is given here.
# Experiments:
# [1] = Ebola virus entry assay, green fluorescence channel
# [2] = Ebola virus entry assay, green channel fluorescence
# For efficacy in this document: 0% is about no effect.
SMILES,efficacy [1],outcome [2]
CN1C(C)(C)CCCC1(C)C,14.2%,inactive
C[C@@H]1CN(c2c(F)c(F)c3c(=O)c(C(=O)O)cn(C4CC4)c3c2F)C[C@H](C)N1,-15.7%,inactive
CCn1ccc(NS(=O)(=O)c2ccc(N)cc2)nc1=O,-11.6%,inactive
Cn1c([N+](=O)[O-])cnc1COC(N)=O,19.4%,inactive
Oc1ccccc1C=NCc1ccccc1,-16.4%,inactive
NC(=O)CS(=O)C(c1ccccc1)c1ccccc1 (stereo unspecified),-20.1%,inactive
CC(C)[N+](C)(C)CC(O)COc1cccc2ccccc12 (stereo unspecified),-28.5%,inactive
COc1cc(OC)c(C(=O)CCCN2CCCC2)c(OC)c1,-22.4%,inactive
COc1cnc(NS(=O)(=O)c2ccc(N)cc2)nc1,-24.4%,inactive
COC(=O)CCCCC(CCSS/C(CCO)=C(\C)N(C=O)Cc1cnc(C)nc1N)SC(C)=O (stereo unspecified),-13.6%,inactive
C[C@]12CC[C@@H]3c4ccc(OC(=O)N(CCCl)CCCl)cc4CC[C@H]3[C@@H]1CC[C@@H]2O,-12.5%,inactive
Cc1cc(O)cc(C)c1Cl,-20.2%,inactive
NC[C@H]1O[C@H](O[C@H]2[C@H](O[C@@H]3O[C@H](CO)[C@@H](O)[C@H]3O)C(O)[C@H](N)C[C@@H]2N)[C@H](N)[C@@H](O)[C@@H]1O (stereo partly specified),-16%,inactive
CCCCOC(=O)c1ccc(N)cc1,12.8%,inactive
CCc1oc2ccccc2c1C(=O)c1cc(I)c(O)c(I)c1,-12%,inactive
O=[N+]([O-])O[C@H]1CO[C@H]2[C@@H]1OC[C@H]2O[N+](=O)[O-],-25.2%,inactive
Cc1c(C(=O)NCCO)[n+](=O)c2ccccc2n1[O-],-17%,inactive

SMILES,efficacy [1],outcome [2]
Nc1ncnc2c1ncn2Cc1c(F)cccc1Cl,-22.1%,inactive
CN1CCC(O)(c2ccc(F)cc2)C(C(=O)c2ccc(F)cc2)C1 (stereo unspecified),22.6%,inactive
CC(C)(N)Cc1ccccc1Cl,18%,inactive
[N-]=[N+]=CC(=O)OC[C@H](N)C(=O)O,10.3%,inactive
COc1ccc(C(=O)CC(=O)c2ccc(C(C)(C)C)cc2)cc1,-14.9%,inactive
CCCc1c2oc(C(=O)O)cc(=O)c2cc2c(=O)cc(C(=O)O)n(CC)c12,16%,inactive
CN=C(NC#N)Nc1ccc(C2=NNC(=O)CC2C)cc1 (stereo unspecified),-19.1%,inactive
CC(O)CCCCn1c(=O)c2c(ncn2C)n(C)c1=O (stereo unspecified),23.8%,inactive
CC(C)(Oc1ccc(Cl)cc1)C(=O)O,-14.9%,inactive
C[C@@H](CN1CC(=O)NC(=O)C1)N1CC(=O)NC(=O)C1,17.9%,inactive
CC(C)Cc1ccc(C(C)C(=O)O)cc1 (stereo unspecified),17.8%,inactive
CCCCCCCCCCCCCCCC(=O)OC(C)C,10.3%,inactive
O=C1c2ccccc2C(=O)C1C(=O)C(c1ccccc1)c1ccccc1,-17.4%,inactive
CCOc1ccc2nc3cc(N)ccc3c(N)c2c1,18.4%,inactive
Nc1ccc(C(=O)Nc2ccccc2N)cc1,-27%,inactive
C=C(C)[C@H]1CN[C@H](C(=O)O)[C@H]1CC(=O)O,-11.7%,inactive
